Activity calls are given as the source filed them. Rule for the calls: active = hit-call score of the fitted dose curve at least 0.9, where 1 is the maximum; inactive = score below 0.9.

The nature of this assay: ATG_AP_2_CIS: Attagene CIS-FACTORIAL HepG2 Assay for human Activator Protein 2 (AP-2) (AID 2282932). Conditions: HepG2 AP-2 cis-reporter, Attagene transcription factor profiling; actives raise or lower the signal. As to the method: ATG_CIS is a cell-based, multiplexed-readout assay that uses HepG2, a human liver cell line, with measurements taken at 24 hours after chemical dosing in a 24-well plate.ATG_AP_2_CIS is one of 52 assay component(s) measured or calculated from the ATG_CIS assay. It is designed to make measurements of mRNA induction, a form of inducible reporter, as detected with fluorescence intensity signals by Reverse transcription polymerase chain reaction (RT-PCR) and Capillary electrophoresis technology.Data from the assay component ATG_AP_2_CIS was analyzed into 1 assay endpoint. This assay endpoint, ATG_AP_2_CIS, was analyzed with bidirectional fitting relative to DMSO as the negative control and baseline of activity. Using a type of inducible reporter, measures of mRNA for gain or loss-of-signal activity can be used to understand the reporter gene at the transcription factor-level as they relate to the gene TFAP2A and TFAP2B and TFAP2D. Furthermore, this assay endpoint can be referred to as a primary readout, because this assay has produced multiple assay endpoints where this one serves a reporter gene function. To generalize the intended target to other relatable targets, this assay endpoint is annotated to the dna binding intended target family, where the subfamily is basic helix-turn-helix leucine zipper.
Human liver HepG2 cells are transiently transfected with multiple reporter transcription units (MRTUs) in 6-well plates using FuGene 6 reagent (Roche; 3 ml FuGene/1 mg DNA). The MRTU constructs are regulated by a cis-regulating element (promoter). […] A major difference between the CIS and TRANS system is that in CIS activities of endogenous TFs are measured, whereas the TRANS assay evaluates changes in activities of exogenous, chimeric NR-Gal4 proteins. […] At the end of 24 hour incubation, total RNA was isolated using TriZol reagent (Invitrogen). The isolated RNA is then reverse-transcribed using oligo(dT) primer and Mo-MLV reverse transcriptase (Invitrogen) with DNAse I (Ambion) treatment for 30 min. The one-tenth of the produced cDNA was amplified by PCR using Taq DNA polymerase (Invitrogen) and two reporter sequence-specific primers. The PCR products were fluorescently labeled by primer extension with 6-arboxyfluorescein (6-FAM) 5'-labeled reporter sequence-specific primer (2 min at 95 C, 20 s at 68 C and 10 min at 72 C) and these products were digested with 5U of HpaI (New England Biolabs) for 2h at 37 C. The fragments were purified using Qiaquick PCR columns (Qiagen), analyzed on an ABI 3130xL genetic analyzer (Applied Biosystems) with peak positions identified by using a set of X-rhodamine (ROX)-labeled MapMarker1000 molecular weight standards (BioVentures). The raw capillary electrophoresis data was processed using Attagraph software (Attagene).
In the case of `CCCCCCCCCCC1CO1` (stereo not given), the result was inactive.

In the case of `F[B-](F)(F)F`, the call was inactive.

`Brc1ccc(Oc2ccc(Br)cc2)cc1`: the compound was classed as inactive.

Regarding `CCC(C)(CCC(C)C)C(=O)O` (stereo not given), the compound was called inactive.

Take `Clc1ccc(Sc2cc(Cl)c(Cl)cc2Cl)cc1`: the compound was classed as inactive.

Consider `O=C(O)c1cc(Cl)cc(Cl)c1O`, for which the outcome was inactive.

On to `COC(OC)C(C)c1ccccc1` (stereo not given), for which the compound was classed as inactive.

With `CC(=O)c1nccs1`, the outcome was inactive.

As to `O=[N+]([O-])c1ccccc1C(F)(F)F`, the result was inactive.

Regarding `N#CCN(CC#N)CCN(CC#N)CC#N`, the result was inactive.

Take `CCCCCCOC(=O)CCCCCCCC(=O)OCCCCCC`: the result was inactive.

As for `O=C(c1ccccc1)c1ccccc1O`, the outcome was inactive.

For the compound `Oc1ccc(Cl)cc1C1CCCC1`, the call was inactive.

On to `CCO[Si](CCCN)(OCC)OCC`, for which the result was inactive.

Take `CC/C=C/CCO`: the outcome was inactive.

For `Cc1ccnc(N)c1`, the result was inactive.

For `OCCc1ccccn1`, the compound was called inactive.

As to `C=CC(C)(CCC=C(C)C)OC(=O)c1ccccc1` (stereo not given), the compound was classed as inactive.

As for `CCO[Si](OCC)(OCC)c1ccccc1`, the compound was classed as inactive.

Consider `CC(=O)OC(C)(C)Cc1ccccc1`, for which the compound was called inactive.

Consider `O=C(CC(C(=O)OC1CCCCC1)S(=O)(=O)O)OC1CCCCC1` (stereo not given), for which the call was inactive.

For `CC(C)n1c(/C=C/[C@@H](O)C[C@@H](O)CC(=O)O)c(-c2ccc(F)cc2)c2ccccc21`, the call was inactive.

Consider `CCOc1ccc2c(c1)C(C)CC(C)(C)N2` (stereo not given), for which the outcome was inactive.

For `CN(C)c1ccc(C(c2ccccc2)c2ccc(N(C)C)cc2)cc1`, the result was inactive.

For `CCC(C)=NO`, the result was inactive.

For the compound `CCCCCC1CCCC(=O)O1` (stereo not given), the outcome was inactive.

Turning to `CC1=C(CC(=O)O)c2cc(F)ccc2/C1=C\c1ccc(S(C)=O)cc1` (stereo not given), the compound was called inactive.

Turning to `CC/C=C\CCCCCO`, the compound was called inactive.

Consider `COc1c2occc2cc2ccc(=O)oc12`, for which the compound was classed as inactive.

On to `O=C(O)c1ccccc1C(=O)O`, for which the compound was called inactive.

On to `CCCCNC(N)=O`, for which the compound was called inactive.

As for `C=CCOCC(CC)(CO)COCC=C`, the result was inactive.

In the case of `CO[Si](CCCNCCN)(OC)OC`, the compound was classed as inactive.

For the compound `CCOC(=O)c1ccccc1`, the call was inactive.

For the compound `O=C(O)/C=C/C(=O)O`, the compound was classed as inactive.

Regarding `COC(=O)[C@]1(C)CCC[C@@]2(C)[C@H]1CC=C1C=C(C(C)C)CC[C@@H]12`, the result was inactive.

For the compound `CCCCCCCCCCCCCC`, the compound was called inactive.

In the case of `CN(C)Cc1cc(C(C)(C)C)c(O)c(C(C)(C)C)c1`, the call was inactive.

Take `CCCCn1cc[n+](C)c1`: the call was inactive.

Consider `CCCCCCC(O)CCCCCCCCCCC(=O)OC` (stereo not given), for which the result was inactive.

Values taken from PubChem BioAssay (EPA / NIEHS).
